Reference: PubChem BioAssay (EPA / NIEHS)
Records with an inconclusive call do not appear. The source made the active and inactive calls. How the source made its calls, unless noted: active means hit-call score of the fitted dose curve at least 0.9, where 1 is the maximum; inactive means score below 0.9.

Experiments:
[1] = biological target: Glucocorticoid receptor (Homo sapiens) (UniProt P04150); experiment: ATG_GR_TRANS: Attagene TRANS-FACTORIAL HepG2 Assay for human Glucocorticoid Receptor (GR) (AID 2282978; active means hit-call score of the fitted dose curve at least 0.9, where 1 is the maximum;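 further: activators score as hits since higher reporter transcript over DMSO is fitted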); settings: HepG2 Attagene TRANS GR reporter, mRNA transcription
Sequence of Glucocorticoid receptor (Homo sapiens) (P04150 whole entry, looked up, the tested form may be a part): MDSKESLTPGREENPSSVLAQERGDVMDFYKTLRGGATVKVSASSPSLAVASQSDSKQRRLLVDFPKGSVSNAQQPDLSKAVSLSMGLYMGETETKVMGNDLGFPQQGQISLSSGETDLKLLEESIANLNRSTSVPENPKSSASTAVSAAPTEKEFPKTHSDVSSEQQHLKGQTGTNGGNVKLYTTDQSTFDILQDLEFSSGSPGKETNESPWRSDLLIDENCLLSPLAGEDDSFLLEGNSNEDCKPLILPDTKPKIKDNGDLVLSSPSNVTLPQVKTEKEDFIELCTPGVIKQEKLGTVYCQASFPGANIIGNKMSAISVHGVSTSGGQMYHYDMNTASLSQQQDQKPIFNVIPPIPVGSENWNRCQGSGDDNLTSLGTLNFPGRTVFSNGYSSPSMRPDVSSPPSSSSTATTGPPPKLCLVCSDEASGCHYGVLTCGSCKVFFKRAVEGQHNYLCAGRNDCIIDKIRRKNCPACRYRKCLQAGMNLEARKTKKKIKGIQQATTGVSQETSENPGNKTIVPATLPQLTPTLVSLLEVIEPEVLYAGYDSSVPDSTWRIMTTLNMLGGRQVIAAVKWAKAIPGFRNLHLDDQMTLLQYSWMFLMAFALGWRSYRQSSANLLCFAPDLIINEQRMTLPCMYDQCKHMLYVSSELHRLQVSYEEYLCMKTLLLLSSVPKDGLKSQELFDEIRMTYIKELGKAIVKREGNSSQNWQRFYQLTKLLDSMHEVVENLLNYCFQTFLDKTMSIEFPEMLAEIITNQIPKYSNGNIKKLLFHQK
Outline: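 Exogenous NR-GAL4 fusion activity was assessed through induced GAL4-UAS reporter transcripts in transfected human HepG2 cells, quantified after 24 h by RT-PCR and fluorescent capillary electrophoresis with DMSO as baseline.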

[2] = biological target: Oxysterols receptor LXR-beta (Homo sapiens) (UniProt P55055); experiment: ATG_LXRb_TRANS: Attagene TRANS-FACTORIAL HepG2 Assay for human Liver X Receptor beta (LXRb) (AID 2282981; active means hit-call score of the fitted dose curve at least 0.9, where 1 is the maximum); settings: HepG2 Attagene TRANS GAL4-LXRb reporter, mRNA
Sequence of Oxysterols receptor LXR-beta (Homo sapiens) (P55055 whole entry, looked up, the tested form may be a part): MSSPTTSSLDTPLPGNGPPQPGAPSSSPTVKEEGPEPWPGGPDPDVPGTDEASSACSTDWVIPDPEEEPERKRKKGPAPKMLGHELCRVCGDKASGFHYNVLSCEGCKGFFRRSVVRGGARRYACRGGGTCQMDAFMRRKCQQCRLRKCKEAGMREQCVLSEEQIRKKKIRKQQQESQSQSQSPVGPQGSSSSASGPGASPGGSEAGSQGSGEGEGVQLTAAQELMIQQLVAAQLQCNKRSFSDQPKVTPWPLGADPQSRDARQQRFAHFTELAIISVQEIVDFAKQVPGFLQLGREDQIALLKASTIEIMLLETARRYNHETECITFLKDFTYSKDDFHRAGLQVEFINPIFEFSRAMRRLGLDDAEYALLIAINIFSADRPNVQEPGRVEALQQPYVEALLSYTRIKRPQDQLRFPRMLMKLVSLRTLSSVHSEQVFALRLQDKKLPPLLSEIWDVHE
Outline: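 HepG2 cells transiently transfected with multiple reporter transcription units carrying chimeric NR-Gal4 proteins acting on GAL4-UAS reporters; compound exposure 24 h. Reporter mRNA quantified by RT-PCR, 6-FAM labelling, HpaI digestion and capillary electrophoresis; gain of signal versus DMSO.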

[3] = biological target: Hepatocyte nuclear factor 4-alpha (Homo sapiens) (UniProt P41235); experiment: ATG_HNF4a_TRANS: Attagene TRANS-FACTORIAL HepG2 Assay for human Hepatocyte Nuclear Factor 4 alpha (HNF4a) (AID 2282982; active means hit-call score of the fitted dose curve at least 0.9, where 1 is the maximum); settings: HepG2 HNF4a transactivation reporter, mRNA readout
Sequence of Hepatocyte nuclear factor 4-alpha (Homo sapiens) (P41235 whole entry, looked up, the tested form may be a part): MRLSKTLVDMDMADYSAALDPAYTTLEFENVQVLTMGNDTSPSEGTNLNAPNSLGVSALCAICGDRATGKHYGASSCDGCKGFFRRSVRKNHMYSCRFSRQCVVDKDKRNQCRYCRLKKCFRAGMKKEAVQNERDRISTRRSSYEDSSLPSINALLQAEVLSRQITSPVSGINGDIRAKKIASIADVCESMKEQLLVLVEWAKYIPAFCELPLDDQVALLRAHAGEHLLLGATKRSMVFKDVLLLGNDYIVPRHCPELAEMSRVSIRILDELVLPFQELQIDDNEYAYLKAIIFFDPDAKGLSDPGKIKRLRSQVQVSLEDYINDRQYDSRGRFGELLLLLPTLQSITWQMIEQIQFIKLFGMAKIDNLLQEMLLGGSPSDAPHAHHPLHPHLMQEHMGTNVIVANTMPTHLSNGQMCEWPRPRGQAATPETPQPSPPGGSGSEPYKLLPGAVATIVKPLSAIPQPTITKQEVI
Outline: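 HepG2 cells transiently transfected with multiplexed GAL4-UAS reporter units responsive to chimeric NR-GAL4 proteins; compound exposure 24 h. Reporter mRNA quantified by RT-PCR, 6-FAM labelling, HpaI digestion and capillary electrophoresis; gain of signal versus DMSO baseline.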

[4] = ATG_M_06_TRANS: Attagene TRANS-FACTORIAL HepG2 Assay for M06 Transcription Factor (Internal Marker) (AID 2282983; active means hit-call score of the fitted dose curve at least 0.9, where 1 is the maximum;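 further: reporter transcript level by RT-PCR then capillary electrophoresis fluorescence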); settings: HepG2 Attagene TRANS M06 internal marker reporter
Outline: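 HepG2 cells transiently transfected with GAL4-UAS multiple reporter units, dosed 24 h. Reporter RNA reverse-transcribed, PCR-amplified, 6-FAM-labeled, HpaI-digested and quantified by capillary electrophoresis; this internal-marker signal fitted upward relative to DMSO.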

[5] = ATG_M_32_TRANS: Attagene TRANS-FACTORIAL HepG2 Assay for M32 Transcription Factor (Internal Marker) (AID 2282984; active means hit-call score of the fitted dose curve at least 0.9, where 1 is the maximum;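 further: transcript level of a background control reporter unit measured by RT-PCR and capillary electrophoresis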); settings: HepG2 Attagene TRANS M32 internal marker reporter
Outline: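 HepG2 cells transiently transfected with multiple GAL4-UAS reporter transcription units, dosed for 24 hours; reporter mRNA quantified by RT-PCR, 6-FAM primer extension, HpaI digestion and capillary electrophoresis. Gain-of-signal fitted versus DMSO baseline; internal background-control marker.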

[6] = biological target: Nuclear receptor subfamily 4 group A member 2 (Homo sapiens) (UniProt P43354); experiment: ATG_NURR1_TRANS: Attagene TRANS-FACTORIAL HepG2 Assay for human Nuclear Receptor Related Protein 1 (NURR1) (AID 2282985; active means hit-call score of the fitted dose curve at least 0.9, where 1 is the maximum); settings: HepG2 Attagene TRANS reporter, mRNA readout
Sequence of Nuclear receptor subfamily 4 group A member 2 (Homo sapiens) (P43354 whole entry, looked up, the tested form may be a part): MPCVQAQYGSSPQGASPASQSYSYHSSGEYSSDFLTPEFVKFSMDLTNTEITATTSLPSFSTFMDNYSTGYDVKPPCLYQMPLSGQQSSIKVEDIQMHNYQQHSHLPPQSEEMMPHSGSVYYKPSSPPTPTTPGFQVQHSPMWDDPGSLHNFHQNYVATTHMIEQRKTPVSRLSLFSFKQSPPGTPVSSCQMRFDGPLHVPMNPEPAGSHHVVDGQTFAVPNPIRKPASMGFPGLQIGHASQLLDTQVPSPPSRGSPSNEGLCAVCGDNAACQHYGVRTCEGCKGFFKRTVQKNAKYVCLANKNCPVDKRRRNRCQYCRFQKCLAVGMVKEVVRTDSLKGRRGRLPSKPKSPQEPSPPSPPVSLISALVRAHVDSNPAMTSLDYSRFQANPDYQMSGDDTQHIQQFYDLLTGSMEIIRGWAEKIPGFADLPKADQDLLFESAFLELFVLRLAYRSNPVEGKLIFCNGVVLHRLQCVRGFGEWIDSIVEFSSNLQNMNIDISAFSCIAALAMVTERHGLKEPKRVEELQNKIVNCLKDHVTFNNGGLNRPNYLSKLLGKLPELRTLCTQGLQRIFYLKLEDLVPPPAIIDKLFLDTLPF
Outline: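 HepG2 cells transiently transfected with GAL4-UAS reporter units and chimeric NR-Gal4 constructs; chemical exposure 24 h. Reporter mRNA quantified by RT-PCR, fluorescent labelling and capillary electrophoresis; gain of signal fitted relative to DMSO baseline.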

[7] = biological target: Nuclear respiratory factor 1 (Homo sapiens) (UniProt Q16656); experiment: ATG_NRF1_CIS: Attagene CIS-FACTORIAL HepG2 Assay for human Nuclear Respiratory Factor 1 (NRF1) Orphan Gene (AID 2282987); settings: HepG2 NRF1 cis-element reporter, Attagene multiplex; actives raise or lower the signal
Sequence of Nuclear respiratory factor 1 (Homo sapiens) (Q16656 whole entry, looked up): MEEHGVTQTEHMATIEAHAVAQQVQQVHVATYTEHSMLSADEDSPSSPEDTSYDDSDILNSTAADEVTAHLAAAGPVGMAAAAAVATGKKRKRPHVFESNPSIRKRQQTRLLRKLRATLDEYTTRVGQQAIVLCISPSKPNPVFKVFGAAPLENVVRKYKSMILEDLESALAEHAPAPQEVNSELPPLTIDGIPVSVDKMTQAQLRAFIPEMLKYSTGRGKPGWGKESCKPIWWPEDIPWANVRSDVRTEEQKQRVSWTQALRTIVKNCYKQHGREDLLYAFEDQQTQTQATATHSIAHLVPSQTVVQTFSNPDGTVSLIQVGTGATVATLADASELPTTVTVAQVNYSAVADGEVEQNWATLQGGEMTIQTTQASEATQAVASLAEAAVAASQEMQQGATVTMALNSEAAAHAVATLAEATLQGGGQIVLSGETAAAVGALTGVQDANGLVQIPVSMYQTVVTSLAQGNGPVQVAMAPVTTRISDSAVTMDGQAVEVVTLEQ
Outline: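 Using DMSO as baseline, gain- or loss-of-signal was fitted for reporter mRNA levels in HepG2 cells transiently transfected with cis-regulated reporter units. Samples were taken 24 h after dosing and read by RT-PCR with capillary electrophoresis.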

[8] = ATG_NFI_CIS: Attagene CIS-FACTORIAL HepG2 Assay for human Nuclear Factor I (NFI) (AID 2282989); settings: HepG2 cis-regulatory reporter, NFI response element transcription; actives raise or lower the signal
Outline: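 HepG2, transient MRTU, 24 h exposure; RNA→cDNA→PCR→FAM label→HpaI→CE fluorescence. Bidirectional fit, DMSO = baseline.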

[9] = biological target: Myc proto-oncogene protein (Homo sapiens) (UniProt P01106); experiment: ATG_Myc_CIS: Attagene CIS-FACTORIAL HepG2 Assay for human Myelocytomatosis (Myc) Proto-Oncogene Transcription Factor (AID 2282990); settings: HepG2, Attagene cis-reporter transcription factor activity; actives raise or lower the signal
Sequence of Myc proto-oncogene protein (Homo sapiens) (P01106 whole entry, looked up): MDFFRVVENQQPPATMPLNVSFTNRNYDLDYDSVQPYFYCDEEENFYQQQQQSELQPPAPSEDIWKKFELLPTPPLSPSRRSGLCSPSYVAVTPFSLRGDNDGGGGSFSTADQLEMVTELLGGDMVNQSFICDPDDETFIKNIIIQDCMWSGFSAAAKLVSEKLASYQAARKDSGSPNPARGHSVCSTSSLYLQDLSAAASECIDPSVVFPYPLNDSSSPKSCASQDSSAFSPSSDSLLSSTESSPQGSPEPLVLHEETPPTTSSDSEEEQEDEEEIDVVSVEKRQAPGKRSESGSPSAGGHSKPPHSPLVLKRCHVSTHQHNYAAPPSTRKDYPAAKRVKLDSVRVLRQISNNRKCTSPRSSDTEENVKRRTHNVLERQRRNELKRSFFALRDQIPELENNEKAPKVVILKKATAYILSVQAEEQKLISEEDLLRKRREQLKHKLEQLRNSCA
Outline: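 DMSO-normalised, bidirectionally fitted reporter mRNA signal. HepG2 cells transfected with cis reporter constructs, treated 24 h; transcripts detected by RT-PCR, 6-FAM primer extension and CE.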

[10] = ATG_NF_kB_CIS: Attagene CIS-FACTORIAL HepG2 Assay for human Nuclear Factor Kappa B (NF-kB) (AID 2282991); settings: HepG2 Attagene cis-factorial NF-kB reporter mRNA; actives raise or lower the signal
Outline: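 Endpoint from a 52-component multiplexed HepG2 reporter panel: cis-regulated transcription units transiently transfected, 24 h dosing, reporter mRNA quantified by RT-PCR and capillary electrophoresis, scored as increase or decrease against DMSO.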

[11] = ATG_NRF2_ARE_CIS: Attagene CIS-FACTORIAL HepG2 Assay for human Nuclear Factor Erythroid 2 Related Factor 2 (NFR2) response to Antioxidant Response Elements (ARE) (AID 2282992); settings: HepG2 Attagene ARE/NRF2 reporter, transcription factor activity; actives raise or lower the signal;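 on AC50: reporter mRNA level measured by RT-PCR and capillary electrophoresis fluorescence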
Outline: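 Multiplexed reporter mRNA profiling in HepG2 after a 24 h chemical exposure. Curves fitted in both directions relative to DMSO negative control.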

[12] = biological target: Cellular tumor antigen p53 (Homo sapiens) (UniProt P04637); experiment: ATG_p53_CIS: Attagene CIS-FACTORIAL HepG2 Assay for human p53 Transcription Factor (AID 2282994); settings: HepG2 p53 cis-element reporter, Attagene mRNA; actives raise or lower the signal
Sequence of Cellular tumor antigen p53 (Homo sapiens) (P04637 whole entry, looked up): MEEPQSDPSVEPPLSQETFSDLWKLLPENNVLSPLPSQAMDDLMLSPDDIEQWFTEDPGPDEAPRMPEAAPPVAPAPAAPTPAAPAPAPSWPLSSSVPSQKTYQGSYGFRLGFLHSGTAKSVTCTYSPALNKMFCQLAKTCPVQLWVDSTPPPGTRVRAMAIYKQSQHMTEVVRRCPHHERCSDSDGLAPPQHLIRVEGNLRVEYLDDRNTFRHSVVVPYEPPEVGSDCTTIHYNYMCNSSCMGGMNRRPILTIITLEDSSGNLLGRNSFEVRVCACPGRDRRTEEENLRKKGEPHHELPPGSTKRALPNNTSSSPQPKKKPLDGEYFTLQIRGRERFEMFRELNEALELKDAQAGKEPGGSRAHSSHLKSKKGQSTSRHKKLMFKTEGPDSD
Outline: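 Multiplexed reporter mRNA assay in human HepG2 liver cells; cis-regulated units report endogenous factor activity. Values come from bidirectional curve fitting against DMSO negative control after 24 h treatment.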

[13] = biological target: Oxysterols receptor LXR-alpha (Homo sapiens) (UniProt Q13133); experiment: ATG_LXRa_TRANS: Attagene TRANS-FACTORIAL HepG2 Assay for human Liver X Receptor alpha (LXRa) (AID 2282980; active means hit-call score of the fitted dose curve at least 0.9, where 1 is the maximum); settings: HepG2 Attagene TRANS reporter, LXRa transactivation
Sequence of Oxysterols receptor LXR-alpha (Homo sapiens) (Q13133 whole entry, looked up, the tested form may be a part): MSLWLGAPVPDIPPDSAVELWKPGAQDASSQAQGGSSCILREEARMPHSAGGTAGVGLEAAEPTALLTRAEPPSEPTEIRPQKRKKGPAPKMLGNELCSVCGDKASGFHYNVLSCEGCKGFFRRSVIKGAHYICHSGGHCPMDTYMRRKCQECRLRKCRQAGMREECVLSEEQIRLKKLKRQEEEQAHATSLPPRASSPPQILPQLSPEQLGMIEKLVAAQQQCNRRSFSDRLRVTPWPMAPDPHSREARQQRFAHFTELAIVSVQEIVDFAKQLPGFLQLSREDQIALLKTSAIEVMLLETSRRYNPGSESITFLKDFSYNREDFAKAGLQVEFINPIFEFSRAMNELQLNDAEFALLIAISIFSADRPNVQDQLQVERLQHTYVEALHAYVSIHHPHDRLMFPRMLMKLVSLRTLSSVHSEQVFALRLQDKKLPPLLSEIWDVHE
Outline: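 HepG2 cells transiently transfected with GAL4-UAS reporter units for chimeric NR-Gal4 proteins, exposed to chemicals for 24 h. Reporter mRNA quantified by RT-PCR and capillary electrophoresis; gain of signal fitted relative to DMSO.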

[14] = biological target: Transcriptional activator Myb (Homo sapiens) (UniProt P10242); experiment: ATG_Myb_CIS: Attagene CIS-FACTORIAL HepG2 Assay for human Myeloblastosis (Myb) Proto-Oncogene Transcription Factor (AID 2282986); settings: HepG2 Attagene CIS-FACTORIAL Myb reporter transcription; actives raise or lower the signal
Sequence of Transcriptional activator Myb (Homo sapiens) (P10242 whole entry, looked up): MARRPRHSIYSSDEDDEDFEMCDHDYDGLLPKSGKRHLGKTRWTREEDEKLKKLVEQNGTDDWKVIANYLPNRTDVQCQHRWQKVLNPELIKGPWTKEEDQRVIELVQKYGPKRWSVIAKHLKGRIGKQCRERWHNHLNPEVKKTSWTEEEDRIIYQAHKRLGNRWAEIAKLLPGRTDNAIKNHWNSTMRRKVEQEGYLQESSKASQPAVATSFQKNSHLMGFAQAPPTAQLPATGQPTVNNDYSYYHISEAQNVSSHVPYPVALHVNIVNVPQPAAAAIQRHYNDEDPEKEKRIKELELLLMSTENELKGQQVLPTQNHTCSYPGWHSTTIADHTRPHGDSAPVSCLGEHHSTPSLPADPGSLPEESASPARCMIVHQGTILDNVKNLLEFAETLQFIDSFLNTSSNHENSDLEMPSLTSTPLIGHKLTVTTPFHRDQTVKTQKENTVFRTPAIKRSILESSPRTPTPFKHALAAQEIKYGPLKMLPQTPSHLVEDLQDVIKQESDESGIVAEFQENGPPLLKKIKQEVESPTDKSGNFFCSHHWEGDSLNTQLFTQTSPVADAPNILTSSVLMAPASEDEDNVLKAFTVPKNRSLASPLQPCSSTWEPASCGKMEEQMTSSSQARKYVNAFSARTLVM
Outline: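 In this HepG2 transient-transfection format, cis-regulated reporter mRNA is quantified 24 h post-dosing by RT-PCR with capillary electrophoresis, fitted bidirectionally to DMSO baseline.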

[15] = ATG_Oct_MLP_CIS: Attagene CIS-FACTORIAL HepG2 Assay for human Octamer-Binding Transcription Factor (Oct) (AID 2282993); settings: HepG2 Attagene cis-factorial Oct reporter, mRNA; actives raise or lower the signal
Outline: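 Multiplexed cis-reporter assay in human liver HepG2 cells, 24 h incubation. Reporter RNA amplified and labelled, then resolved by capillary electrophoresis; DMSO serves as negative control and baseline.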

Measured: AC50

CC(C)c1ccc(C=O)cc1
not listed: [13] | [14] | [15]
inactive: all other assays above

CCCCCCCCCCCCCCCCCC#N
not listed: [2] | [3]
inactive: all other assays above

O=C(O)CCCCCCCCCC(=O)O
not listed: [7] | [8] | [10] | [13]
inactive: all other assays above

CC(=O)OC(C)C
not listed: [2] | [3] | [5] | [10]
inactive: all other assays above

CC(=O)Nc1nnc(S(N)(=O)=O)s1
not listed: [3] | [4] | [6] | [13]
inactive: all other assays above

CCOC(=O)c1ccc(N(C)C)cc1
not listed: [4] | [7] | [10] | [12] | [13]
inactive: all other assays above

NC(=O)NNC(N)=O
not listed: [2] | [4]
inactive: all other assays above

CC(C)(Oc1ccc(C2CC2(Cl)Cl)cc1)C(=O)O (stereo not given)
not listed: [2] | [3] | [6] | [9] | [11] | [12]
inactive: all other assays above

CC(C)CCCCCOC(=O)CCS
not listed: [4] | [6] | [13]
inactive: all other assays above

CC1=NC(C)OC1C (stereo not given)
active: [11] 42.5 µM | [12] 167 µM
not listed: [4] | [10] | [13] | [14]
inactive: all other assays above

CC(C)c1ccc(C#N)cc1
inactive: [1] | [13] | [14] | [8] | [9] | [10] | [11] | [12]

NC(CO)(CO)CO
not listed: [4] | [10] | [12] | [13]
inactive: all other assays above

FC(F)(F)C(=NOCC1OCCO1)c1ccc(Cl)cc1
active: [6] 100 µM
not listed: [3] | [11] | [13]
inactive: all other assays above

CCN(CC)c1ccc(C(=O)c2ccccc2C(=O)O)c(O)c1
not listed: [2] | [6] | [8] | [12]
inactive: all other assays above

CC1(C)[C@H]2CC[C@]1(C)C(=O)C2
not listed: [2] | [3] | [6]
inactive: all other assays above

O=C1CCC(=O)N1Cl
not listed: [4] | [7] | [9] | [12] | [13]
inactive: all other assays above

NNC(=O)c1cccc(C(=O)NN)c1
not listed: [6] | [9] | [10] | [13]
inactive: all other assays above

Cc1cc(C)c(C(=O)O)c(C)c1
not listed: [3] | [6] | [9] | [13]
inactive: all other assays above

CCC(=O)Oc1ccc(/C(CC)=C(\CC)c2ccc(OC(=O)CC)cc2)cc1
active: [6] 26.1 µM | [7] 26.9 µM | [8] 25.2 µM | [10] 33.7 µM
not listed: [5] | [12] | [13]
inactive: all other assays above

CC(C)(C)c1n[nH]c(=O)n(N)c1=O
not listed: [4] | [5] | [6] | [7] | [11] | [13]
inactive: all other assays above

N=c1ccn2c(n1)O[C@H]1[C@H](O)[C@@H](CO)O[C@H]12
not listed: [4] | [6] | [13]
inactive: all other assays above

CNC(=S)N(C)C
inactive: [1] | [2] | [3] | [7] | [10] | [11] | [15] | [12]

CCCCCCCC[N+](C)(CCCCCCCC)CCCCCCCC
active: [11] 1.59 µM
not listed: [2] | [4] | [6] | [10] | [12]
inactive: all other assays above
